Laboratory results from PubChem BioAssay (NCI).
About 83,000 compounds went through this panel and 20% of them were active in at least one assay; those are over-represented in the sample as a whole.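 In brief: 96-well plates, 48 h treatment, single concentration, percent growth endpoint.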 A number with no mark means an inactive call. The source made the active and inactive calls. Rule for the calls: active = growth percent below 10; inactive = the rest.

Tested on: HL-60(TB) leukemia
Experiment: NCI-60 one-dose screen, 48 h (100 = growth as untreated, 0 = no growth, -100 = all killed)
Settings: 10 µM unless noted

SMILES	growth
Oc1cccc(-c2nc(N3CCOCC3)c3c4c(sc3n2)CCCC4)c1	74.7%
COC(=O)CC[C@@H](C)[C@H]1CC[C@H]2C3CC[C@@H]4C[C@@H]5CC[C@]4(C)[C@@]3(O5)[C@H](Br)[C@@H](Br)[C@]12C (stereo not given in full)	81.2%
S=CN1CCCCC1	102%
O=C(/C(=C/c1ccccc1)CN1CCCCC1)c1ccccc1	-16.4% (active)
Nc1cc2[nH]c(=O)c3ccccc3c2cc1Br	125%
CC(=O)n1c(/C(C#N)=C/c2ccc(N(C)C)cc2)cc2ccccc21	10.5%
O=C(Nc1ccccc1Cl)OCCN1CCOCC1	108%
Cc1cc2cn3c4ccc(O)cc4[nH]c(=O)c3c2cc1C	-51.9% (active)
N#Cc1c(-c2ccccc2)[nH]c2ncc(-c3ccccc3)n2c1=O	97.1%
O=C(Nc1ccccc1)Nc1ncnc2c1ncn2-c1ccccc1	100%
COc1cc(C2CC(c3cccc(Nc4ccncc4)c3)=NN2C(C)=O)cc(OC)c1OC (stereo not given)	94.6%
CCOc1ccc(/C=C\C(=O)O)cc1	82.9%
CCS(=O)(=O)c1ncnc2nc[nH]c12	101%
CC(C)(C)OC(=O)NCCc1ccc(N=C=S)cc1	19.8%
CCCCCCCCCCCCNC(=S)N/N=C/c1ccc(Cl)c(Cl)c1	116%
O=[N+]([O-])c1ccc(NC(c2ccccc2)c2ccc3cccnc3c2O)cc1 (stereo not given)	-9.64% (active)
O=C1C=CC2(NN=C(c3ccccc3)N2c2ccc(Cl)cc2)c2cccc(O)c21 (stereo not given)	23.5%
COC1CC(OC(=O)c2ccc([N+](=O)[O-])cc2)C(COC(=O)c2ccc([N+](=O)[O-])cc2)O1 (stereo not given)	97%
CN1CCN(C(=O)[C@@]2(C)CC[C@]3(C)CC[C@]4(C)C(=CC[C@@H]5[C@@]6(C)CCC(=O)NC(C)(C)[C@@H]6CC[C@]54C)[C@@H]3C2)CC1	-35.8% (active)
COc1cc(C2NC(c3cc(OC)c(OC)c(OC)c3)C(C#N)(C#N)C2(C#N)C#N)cc(OC)c1OC (stereo not given)	89.3%
CN1CC[C@@H](c2c(O)cc(O)c3c(=O)cc(-c4ccccc4Cl)oc23)[C@@H]1CO	-28.6% (active)
OCC1OC(n2cnc3c(Cl)ncnc32)CC1O (stereo not given)	121%
CC1(C)OC2C(CO)OC(n3ccc(=O)[nH]c3=O)C2O1 (stereo not given)	105%
Cc1nn(-c2ccc(Br)cc2)c2nc3[nH]c(=O)[nH]c(=O)c3nc12	120%
COc1ccccc1-n1c(-c2sc(NC(C)=O)nc2C)n[nH]c1=S	101%
